Experimental findings from PubChem BioAssay are described below.

Assay [1] is described as follows: small molecules captured by biotinylated probe aFSTL3 – biochemical, small-molecule microarray, fluorescence 635/667, stem cell growth factor project, primary screen (AID 1064).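 Note: measures binding of the biotinylated anti-FSTL3 antibody to printed compounds.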 The conditions noted are these: higher = more signal.
Assay [2] can be described thus: binders from COS7 lysate, DM2A8 probe, primary screen, torsin A project, cell lysate, small-molecule microarray, fluorescence 635/667 (AID 1065). The conditions noted are these: higher = more signal, COS7 lysate expressing mutant human TOR1A.
Assay [3] can be described thus: small molecules captured by biotinylated probe aFGF2 – biochemical, small-molecule microarray, fluorescence 635/667, stem cell growth factor project, primary screen (AID 1067).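 Note: measures binding of biotinylated aFGF2 protein to printed compounds on slides; z-score merges feature fluorescence and signal-to-noise across triplicate slides.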 The note with it: higher = more signal.
Assay [4] can be described thus: small molecules captured by biotinylated probe aFGF10 – biochemical, small-molecule microarray, fluorescence 635/667, stem cell growth factor project, primary screen (AID 1071).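 Note: score merges 667 nm spot intensity and signal to noise from triplicate slides.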 The note with it: higher = more signal.
Assay [5] deals with Neurogenic locus notch homolog protein 2 (Homo sapiens) (UniProt Q04721). Put plainly: small molecules binding Notch2 protein – biochemical, small-molecule microarray, 635 nm fluorescence, stem cell growth factors, primary screen (AID 1073). The note with it: higher = more signal.
Sequence of Neurogenic locus notch homolog protein 2 (Homo sapiens) (Q04721 whole entry, looked up, canonical isoform): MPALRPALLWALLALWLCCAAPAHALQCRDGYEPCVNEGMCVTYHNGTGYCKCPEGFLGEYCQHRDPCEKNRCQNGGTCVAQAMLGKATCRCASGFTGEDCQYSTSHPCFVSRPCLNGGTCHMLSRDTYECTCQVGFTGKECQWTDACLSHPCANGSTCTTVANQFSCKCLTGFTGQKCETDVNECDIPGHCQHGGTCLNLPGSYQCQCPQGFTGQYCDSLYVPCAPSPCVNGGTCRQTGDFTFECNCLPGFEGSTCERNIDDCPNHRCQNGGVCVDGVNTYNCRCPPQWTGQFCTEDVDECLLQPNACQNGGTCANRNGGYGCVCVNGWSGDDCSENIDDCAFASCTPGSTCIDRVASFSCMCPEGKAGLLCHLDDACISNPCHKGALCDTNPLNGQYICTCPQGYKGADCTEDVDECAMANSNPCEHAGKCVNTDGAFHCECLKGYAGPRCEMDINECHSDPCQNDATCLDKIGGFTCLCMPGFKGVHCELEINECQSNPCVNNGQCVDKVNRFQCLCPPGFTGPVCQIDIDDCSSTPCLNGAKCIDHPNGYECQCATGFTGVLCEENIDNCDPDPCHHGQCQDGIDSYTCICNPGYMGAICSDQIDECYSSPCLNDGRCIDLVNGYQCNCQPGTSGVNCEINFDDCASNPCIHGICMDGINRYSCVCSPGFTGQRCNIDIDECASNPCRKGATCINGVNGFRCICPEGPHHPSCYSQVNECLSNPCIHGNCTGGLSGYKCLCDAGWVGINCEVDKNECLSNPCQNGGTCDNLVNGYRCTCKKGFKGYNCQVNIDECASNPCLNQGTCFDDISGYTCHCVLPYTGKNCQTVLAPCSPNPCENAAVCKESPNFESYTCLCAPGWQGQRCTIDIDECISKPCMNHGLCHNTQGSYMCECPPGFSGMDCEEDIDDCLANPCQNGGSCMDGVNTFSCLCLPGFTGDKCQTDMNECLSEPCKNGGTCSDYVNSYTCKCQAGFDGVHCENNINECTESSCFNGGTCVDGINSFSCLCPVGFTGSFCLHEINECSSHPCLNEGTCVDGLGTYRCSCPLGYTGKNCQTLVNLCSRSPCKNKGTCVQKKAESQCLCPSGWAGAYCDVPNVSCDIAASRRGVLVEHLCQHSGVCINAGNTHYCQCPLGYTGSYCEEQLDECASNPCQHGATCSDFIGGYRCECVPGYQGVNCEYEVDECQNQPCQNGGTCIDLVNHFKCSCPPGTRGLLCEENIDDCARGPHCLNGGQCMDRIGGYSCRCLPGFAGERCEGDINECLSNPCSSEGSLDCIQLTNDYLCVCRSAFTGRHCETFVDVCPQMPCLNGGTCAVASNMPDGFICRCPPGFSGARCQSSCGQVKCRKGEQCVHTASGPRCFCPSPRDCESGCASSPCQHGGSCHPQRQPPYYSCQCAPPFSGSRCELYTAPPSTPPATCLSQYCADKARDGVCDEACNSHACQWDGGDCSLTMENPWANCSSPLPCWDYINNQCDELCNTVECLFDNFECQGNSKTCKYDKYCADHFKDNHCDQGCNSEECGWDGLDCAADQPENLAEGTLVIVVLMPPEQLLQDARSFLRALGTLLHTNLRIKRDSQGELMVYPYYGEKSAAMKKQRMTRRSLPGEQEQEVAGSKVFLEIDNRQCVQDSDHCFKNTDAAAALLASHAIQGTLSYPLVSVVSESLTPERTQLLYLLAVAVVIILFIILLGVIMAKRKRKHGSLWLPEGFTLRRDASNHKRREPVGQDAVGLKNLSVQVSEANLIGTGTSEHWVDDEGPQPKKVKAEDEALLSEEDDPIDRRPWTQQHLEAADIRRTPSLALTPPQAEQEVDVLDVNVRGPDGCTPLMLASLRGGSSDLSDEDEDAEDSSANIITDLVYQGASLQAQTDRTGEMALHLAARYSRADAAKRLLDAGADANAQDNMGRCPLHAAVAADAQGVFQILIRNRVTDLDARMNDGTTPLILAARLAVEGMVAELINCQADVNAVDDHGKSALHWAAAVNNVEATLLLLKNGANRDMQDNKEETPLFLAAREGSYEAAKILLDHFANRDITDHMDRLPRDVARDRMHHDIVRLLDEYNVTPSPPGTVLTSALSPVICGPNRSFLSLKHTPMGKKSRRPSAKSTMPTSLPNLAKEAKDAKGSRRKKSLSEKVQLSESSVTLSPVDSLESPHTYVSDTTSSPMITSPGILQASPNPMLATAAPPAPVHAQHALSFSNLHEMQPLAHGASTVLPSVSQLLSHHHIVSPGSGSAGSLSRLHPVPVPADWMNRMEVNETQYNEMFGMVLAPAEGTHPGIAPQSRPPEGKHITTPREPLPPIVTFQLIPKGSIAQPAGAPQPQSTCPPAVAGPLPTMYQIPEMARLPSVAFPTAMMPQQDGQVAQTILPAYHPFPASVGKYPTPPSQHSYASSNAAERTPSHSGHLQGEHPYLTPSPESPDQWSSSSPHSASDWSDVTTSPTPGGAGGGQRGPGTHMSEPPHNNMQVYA
The target of assay [6] is Pro-neuregulin-1, membrane-bound isoform (Homo sapiens) (UniProt Q02297). In words: small molecules binding neuregulin-1 protein – biochemical, small-molecule microarray, fluorescence 635/667, psychiatric disease protein project, primary screen (AID 1075).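 Note: score combines 667 nm spot fluorescence with signal to noise.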 The conditions noted are these: NRG1 binding, 635 nm fluorescence, higher = more signal.
Sequence of Pro-neuregulin-1, membrane-bound isoform (Homo sapiens) (Q02297 whole entry, looked up, the tested form may be a part, canonical isoform): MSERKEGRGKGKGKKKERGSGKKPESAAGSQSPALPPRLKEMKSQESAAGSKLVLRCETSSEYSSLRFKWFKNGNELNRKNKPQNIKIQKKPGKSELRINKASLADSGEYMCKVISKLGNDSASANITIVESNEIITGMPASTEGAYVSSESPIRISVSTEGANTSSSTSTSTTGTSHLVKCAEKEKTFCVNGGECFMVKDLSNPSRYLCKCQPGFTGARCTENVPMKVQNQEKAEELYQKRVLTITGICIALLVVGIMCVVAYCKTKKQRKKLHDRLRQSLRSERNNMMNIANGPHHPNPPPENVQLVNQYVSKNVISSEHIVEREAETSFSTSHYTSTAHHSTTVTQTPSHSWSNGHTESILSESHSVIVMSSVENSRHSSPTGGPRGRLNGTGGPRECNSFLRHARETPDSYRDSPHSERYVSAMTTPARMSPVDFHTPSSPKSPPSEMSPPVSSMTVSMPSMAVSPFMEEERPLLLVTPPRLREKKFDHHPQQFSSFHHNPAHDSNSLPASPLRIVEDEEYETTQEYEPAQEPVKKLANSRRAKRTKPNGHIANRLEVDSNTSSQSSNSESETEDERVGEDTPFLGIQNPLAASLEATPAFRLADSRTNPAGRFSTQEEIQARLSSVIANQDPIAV
Assay [7] relates to Neuregulin-1 EGF-like domain. In words: small molecules binding NRG1 EGF domain – biochemical, small-molecule microarray, 635 nm fluorescence, primary screen (AID 1081).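 Note: binding of the protein to compounds printed on small-molecule microarray slides.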 The note with it: higher = more signal.
Assay [8] in a line: FRG1 expression reporter modulators in myotubes – cell-based, C2C12 myotubes, firefly/Renilla luciferase, luminescence, FRG1 inhibition for FSHD, primary screen (AID 1084). The note with it: FRG1 promoter luciferase, higher = more signal, called active from +8 up or from −8 down.
A short description of assay [9]: small molecules captured by biotinylated probe aFST – biochemical, small-molecule microarray, fluorescence 635/667, stem cell growth factor project, primary screen (AID 1086).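 Note: score merges 667 nm fluorescence with signal-to-noise of each printed compound spot.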 The note with it: higher = more signal.
Assay [10] in a line: binders of probe aHhip on microarray, primary screen, stem cell growth factor project, biochemical, small-molecule microarray, fluorescence 635/667 (AID 1087).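 Note: score merges spot fluorescence at 667nm with spot signal to noise ratio.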 The note with it: higher = more signal.
The subject of assay [11] is PRMT1 (protein arginine N-methyltransferase 1). In words: small molecules binding arginine methyltransferase PRMT1 – biochemical, small-molecule microarray, 635 nm fluorescence, primary screen (AID 1088).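 Note: binding of Prmt1 protein to compounds spotted on small-molecule microarray slides.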 The conditions noted are these: higher = more signal.
The nature of assay [12]: growth effects on S. cerevisiae YJM789 – YJM789 clinical isolate, OD600, 24 h, basal, primary screen (AID 1089).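 Note: growth of clinical yeast isolate S. cerevisiae YJM 789 seeded 1000 cells per well; test concentration not given here.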 The note with it: higher = more signal, called active from +8 up or from −8 down.
The nature of assay [13]: S. pombe growth modifiers, basal conditions – strain 972, OD600, 24 h, no modulator, primary screen (AID 1090).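 Note: basal condition with compound alone and no growth modifier present; test concentration not given here.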 The conditions noted are these: S. pombe 972 growth, higher = more signal, called active from +8 up or from −8 down.
The nature of assay [14]: budding yeast growth modifiers under rapamycin – strain BY4716, OD600, 96 h, primary screen (AID 1091). Note: test concentration not given here. The note with it: S. cerevisiae BY4716 + rapamycin, higher = more signal, called active from +8 up or from −8 down.
Assay [15] deals with Torsin-1A-interacting protein 2 (Homo sapiens) (UniProt Q8NFQ8). Put plainly: small molecules binding lysate-expressed LULL1 – cell lysate, human LULL1 lysate, 635/667 nm fluorescence, primary screen (AID 1092).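 Note: probe is lysate of COS7 cells overexpressing human LULL1; score merges per-feature 667 nm fluorescence with signal-to-noise.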 The conditions noted are these: small-molecule microarray, hLULL1 lysate binding, 635 nm fluorescence; higher = more signal.
Sequence of Torsin-1A-interacting protein 2 (Homo sapiens) (Q8NFQ8 whole entry, looked up): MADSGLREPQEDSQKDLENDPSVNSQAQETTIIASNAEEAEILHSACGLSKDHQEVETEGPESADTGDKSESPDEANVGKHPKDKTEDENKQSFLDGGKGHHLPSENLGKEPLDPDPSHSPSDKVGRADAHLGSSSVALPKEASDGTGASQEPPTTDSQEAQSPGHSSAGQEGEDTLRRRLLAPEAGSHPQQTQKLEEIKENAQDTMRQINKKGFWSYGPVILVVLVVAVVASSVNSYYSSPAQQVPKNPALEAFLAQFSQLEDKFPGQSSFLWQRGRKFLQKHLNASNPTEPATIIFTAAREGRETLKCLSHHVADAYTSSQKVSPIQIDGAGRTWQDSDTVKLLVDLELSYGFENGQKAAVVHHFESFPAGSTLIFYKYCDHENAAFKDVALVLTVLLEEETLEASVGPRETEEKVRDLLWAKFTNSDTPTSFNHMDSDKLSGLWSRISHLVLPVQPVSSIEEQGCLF
Assay [16] in a line: optical density change of DRC41 E. coli – strain DRC41, OD650, 24 h, E. coli filamentation project, primary screen (AID 1093).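 Note: MC1000 strain lacking acrAB efflux and sulA so SOS filamentation is blocked; test concentration not given here.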 The conditions noted are these: E. coli DRC41 growth, higher = more signal, called active from +8 up or from −8 down.
A short description of assay [17]: probe aLefty2 binding to arrayed compounds – biochemical, biotinylated probe, 635/667 nm fluorescence, primary screen (AID 1094).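 Note: score merges spot fluorescence near 667 nm with spot signal-to-noise ratio.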 The note with it: small-molecule microarray, higher = more signal.
Assay [18] relates to Noggin (protein binding on small-molecule microarray). Put plainly: small molecules binding Noggin protein – biochemical, 635/667 nm fluorescence, primary screen (AID 1095).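 Note: score merges 667 nm feature fluorescence with signal to noise over triplicate slides.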 The note with it: 635 nm fluorescence, higher = more signal.
Assay [19] has as its target Neurogenic locus notch homolog protein 3 (Homo sapiens) (UniProt Q9UM47). In words: small molecules binding NOTCH3 protein – biochemical, 635/667 nm fluorescence, primary screen (AID 1096). The note with it: small-molecule microarray, 635 nm fluorescence, higher = more signal.
Assay [20] in a line: probe aEGFR binding to arrayed compounds – biochemical, biotinylated probe, 635/667 nm fluorescence, primary screen (AID 1097).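 Note: probe is a biotinylated anti-EGFR antibody binding compounds printed on slides; score combines fluorescence near 667 nm and signal to noise of each spot.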 The note with it: small-molecule microarray, higher = more signal.

Molecules are shown by their SMILES. Calls of active or inactive are those of the source.

For the compound `CCOC(=O)NN=C1C[C@@H](O)[C@@H](O)[C@@H]2[C@@H]3C(=O)N(CC)C(=O)[C@@H]3CC[C@@H]12`, the composite z-score in assay [1] is -0.415; in assay [2] it was 0.377; in assay [3], -0.0355; in assay [4], 0.72; in assay [5] it was 0.797; in assay [6] it was -0.008. In addition, the composite z-score in assay [7] is 0.672; in [9], 0.713; in assay [10], -0.201; in assay [11] it was 0.268; in [15], 1.31; in [17], -0.176. The composite z-score stood at 0.299 in assay [18], 0.905 in assay [19] and 0.0082 in [20]. Also, the z-score in [8] was 0.323 (inactive); in assay [12], -0.846 (inactive); in assay [13] it was 0.0572 (inactive); in assay [14], -0.293 (inactive); in [16], -0.319 (inactive).
`C=C(/C(=C/C[C@H](OC(C)=O)c1ccc(OCCO)cc1)c1cnc2ccccc2c1)C(C)C`: the composite z-score in assay [1] was -0.195; in assay [2], 0.214; in assay [3], -0.122; in [4], 1.11; in assay [5], 1.01; in [6] it was 0.69. Besides, the composite z-score in assay [7] was 1; in assay [9], 0.182; in assay [10] it was -0.333; in [11], 1.44; in [15] it was 1.67; in assay [17] it was -0.062. Besides, the composite z-score in assay [18] was 1.58; in assay [19] it was 1.1; in assay [20], -0.204. Moreover, the z-score in [8] is 0.372 (inactive); in [12], -1.75 (inactive); in assay [13], -2.26 (inactive); in assay [14], -1.03 (inactive); in assay [16], 1.19 (inactive).
Consider `COc1ccc(O[C@H]2C=C[C@@H](c3ccccc3)O[C@@H]2COC(=O)N2CCCCC2)cc1`, for which the composite z-score in assay [1] was -0.0055; in assay [2], 0.38; in assay [3], -0.0493; in assay [4], -0.479; in assay [5], -0.701; in assay [6], -0.578. In addition, the composite z-score is -0.77 in assay [7]; -0.0007 in assay [9]; -0.171 in assay [10]; 0.38 in assay [11]; -0.616 in assay [15]; 0.0116 in assay [17]. Further, the figures for the composite z-score in [18], in assay [19] and in assay [20] were 0.0935, -1.08 and -0.0527, respectively. Besides, the z-score in [8] was -0.216 (inactive); in assay [12], 0.523 (inactive); in [13], -0.897 (inactive); in assay [14] it was 0.156 (inactive); in assay [16] it was 0.555 (inactive).
In the case of `COc1ccc(O[C@H]2C=C[C@@H](c3ccccc3)O[C@@H]2COC(=O)CCC(C)=NO[C@H](C)c2cn([C@@H]3COC[C@H]3O)nn2)cc1`, the composite z-score is -0.672 in assay [1]; 0.518 in assay [2]; -0.125 in assay [3]; 0.323 in [4]; 0.483 in [5]; 0.489 in assay [6]. Besides, the composite z-score was 0.586 in assay [7]; 0.0701 in [9]; -0.411 in assay [10]; 1.53 in [11]; 0.146 in [15]; -0.181 in assay [17]. Also, the composite z-score is 0.525 in [18], 0.942 in [19] and -0.148 in assay [20]. The z-score in [8] was 1.39 (inactive); in assay [12], -0.88 (inactive); in assay [13] it was -0.757 (inactive); in assay [14], -0.56 (inactive); in assay [16], 0.508 (inactive).
Consider `COc1ccc(O[C@@H]2[C@H](O)CO[C@H]2C=CC#Cc2ccccc2)cc1`, for which the composite z-score in assay [1] is -0.389; in assay [2] it was 0.511; in assay [3], -0.159; in [4] it was 0.0175; in [5], -0.22; in assay [6], 0.068. Also, the composite z-score in [7] is -0.203; in [9] it was -0.182; in assay [10], -0.0237; in [11], 0.101; in assay [15] it was 0.0101; in assay [17], -0.197. Moreover, the composite z-score is 0.347 in assay [18], -0.413 in assay [19] and -0.228 in assay [20]. Besides, the z-score was -0.606 (inactive) in [8]; 0.937 (inactive) in assay [12]; -0.777 (inactive) in assay [13]; 0.958 (inactive) in assay [14]; 0.338 (inactive) in assay [16].
